# In the supplement of paper PMC9950053:
# Counter-ions that a name gives are not always drawn.
# System: Danio rerio larvae (5 dpf)
# Test: combined upward orientation toward moving lines (periods 7-14) minus DMSO control (percentage points); higher = more orientation with moving lines than DMSO larvae
# Details: 10 µM; exposure time: 3 h pre-incubation + 3 h imaging
# Experimental: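 Wild-type 5 dpf zebrafish larvae (n=48 per drug, 96-well plates, 28.5 °C) were exposed to Tocris FDA-approved library compounds at 10 µM (0.1% DMSO) for 3 h before and 3 h during imaging. Images were taken every 6 s during visual (moving coloured lines) and acoustic stimuli, and larvae were tracked with the DeepLabCut-based Z-LaP Tracker. Each behavioural measure is the treated-group mean minus the DMSO vehicle control mean (n=844), in percentage points. This mapping covers compounds with 4-character plate codes.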
row,Structure (SMILES),combined upward orientation toward moving lines
1,CCN(Cc1ccncc1)C(=O)C(CO)c1ccccc1 (stereo not given) [Tropicamide],3.89
2,COc1c(C)c2c(c(O)c1C/C=C(\C)CCC(=O)O)C(=O)OC2 [Mycophenolic acid],-0.977
3,OCCN(CCO)c1nc(N2CCCCC2)c2nc(N(CCO)CCO)nc(N3CCCCC3)c2n1 [Dipyridamole],-2.19
4,COc1cccc2c1C(=O)c1c(O)c3c(c(O)c1C2=O)C[C@@](O)(C(=O)CO)C[C@@H]3O[C@H]1C[C@H](N)[C@H](O)[C@H](C)O1 [Doxorubicin hydrochloride],-1.38
5,C=CC(=O)N1CCC[C@@H](n2nc(-c3ccc(Oc4ccccc4)cc3)c3c(N)ncnc32)C1 [Ibrutinib],-3.41
6,CCOc1ccccc1OCCN[C@H](C)Cc1ccc(OC)c(S(N)(=O)=O)c1 [Tamsulosin hydrochloride],-16.3
7,NS(=O)(=O)Cc1noc2ccccc12 [Zonisamide],1.75
8,COc1c(C)c2c(c(O)c1C/C=C(\C)CCC(=O)OCCN1CCOCC1)C(=O)OC2 [Mycophenolate mofetil],4.45
9,Clc1ccccc1C(c1ccccc1)(c1ccccc1)n1ccnc1 [Clotrimazole],-3.91
10,CCN(CC)CCNC(=O)c1c(C)[nH]c(/C=C2\C(=O)Nc3ccc(F)cc32)c1C [Sunitinib malate],-5.61
11,Nc1ncn([C@H]2C[C@H](O)[C@@H](CO)O2)c(=O)n1 [Decitabine],-6.22
12,COc1ccccc1OCCNCC(O)COc1cccc2[nH]c3ccccc3c12 (stereo not given) [Carvedilol],-11.6
13,CC(C)(C)NC(=O)[C@@H]1C[C@@H]2CCCC[C@@H]2CN1C[C@@H](O)[C@H](Cc1ccccc1)NC(=O)[C@H](CC(N)=O)NC(=O)c1ccc2ccccc2n1 [Saquinavir mesylate],-6.24
14,C[C@]12CCC(=O)C=C1CC[C@@H]1[C@@H]2[C@@H](O)C[C@@]2(C)[C@H]1CC[C@]2(O)C(=O)CO [Hydrocortisone],0.758
15,CN1CCN(CCCN2c3ccccc3Sc3ccc(Cl)cc32)CC1 [Prochlorperazine dimaleate],0.242
16,NC(=O)N1c2ccccc2C=Cc2ccccc21 [Carbamazepine],-1.82
17,CCc1ccc(CCOc2ccc(CC3SC(=O)NC3=O)cc2)nc1 (stereo not given) [Pioglitazone hydrochloride],-3.8
18,OCCOCCN1CCN(C2=Nc3ccccc3Sc3ccccc32)CC1 [Quetiapine hemifumarate],-3.4
19,CC(C)C(=O)Nc1ccc([N+](=O)[O-])c(C(F)(F)F)c1 [Flutamide],-15.3
20,CN(CCOc1ccc(NS(C)(=O)=O)cc1)CCc1ccc(NS(C)(=O)=O)cc1 [Dofetilide],-4.9

row,Structure (SMILES),combined upward orientation toward moving lines
1,CC(c1cc2ccccc2s1)N(O)C(N)=O (stereo not given) [Zileuton],-7.03
2,CCOC(=O)[C@H](CCc1ccccc1)N[C@@H](C)C(=O)N1[C@H](C(=O)O)C[C@@H]2CCC[C@@H]21 [Ramipril],-5.05
3,CC[C@H](C)C(=O)O[C@H]1C[C@@H](C)C=C2C=C[C@H](C)[C@H](CC[C@@H]3C[C@@H](O)CC(=O)O3)[C@H]21 [Lovastatin],-3.5
4,OC(CNCC(O)C1CCc2cc(F)ccc2O1)C1CCc2cc(F)ccc2O1 (stereo not given) [Nebivolol hydrochloride],-7.15
5,Nc1nc(Cl)nc2c1ncn2[C@@H]1O[C@H](CO)[C@@H](O)[C@@H]1F [Clofarabine],-4.29
6,CCCc1nc(C(C)(C)O)c(C(=O)O)n1Cc1ccc(-c2ccccc2-c2nnn[nH]2)cc1 [Olmesartan],-6.03
7,CCc1c2c(nc3ccc(OC(=O)N4CCC(N5CCCCC5)CC4)cc13)-c1cc3c(c(=O)n1C2)COC(=O)[C@]3(O)CC,-3.82
8,CC(C)c1ccc2oc3nc(N)c(C(=O)O)cc3c(=O)c2c1 [Amlexanox],-5.36
9,CCCCNc1cc(C(=O)O)cc(S(N)(=O)=O)c1Oc1ccccc1 [Bumetanide],-3.42
10,N#Cc1ccc(C(c2ccc(C#N)cc2)n2cncn2)cc1 [Letrozole],-1.71
11,NC(=O)c1ncn([C@@H]2O[C@H](CO)[C@@H](O)[C@H]2O)n1 [Ribavirin],-1.89
12,CC1(C)O[C@@H]2[C@@H](CO[C@@]3(COS(N)(=O)=O)OC(C)(C)O[C@@H]23)O1 [Topiramate],-4.17
13,CCC(C)(C)C(=O)O[C@H]1C[C@@H](C)C=C2C=C[C@H](C)[C@H](CC[C@@H]3C[C@@H](O)CC(=O)O3)[C@H]21 [Simvastatin],-3.05
14,Cc1ccccc1C(=O)Nc1ccc(C(=O)N2CCCC(O)c3cc(Cl)ccc32)c(C)c1 (stereo not given) [Tolvaptan],-0.0581
15,C/C(O)=C(\C#N)C(=O)Nc1ccc(C(F)(F)F)cc1 [Teriflunomide],-3.07
16,Cc1nnc(C(C)C)n1C1C[C@H]2CC[C@@H](C1)N2CC[C@H](NC(=O)C1CCC(F)(F)CC1)c1ccccc1 (stereo in doubt) [Maraviroc],-1.2
17,CC(=O)O[C@H]1C(=O)[C@@]2(C)[C@H]([C@H](OC(=O)c3ccccc3)[C@]3(O)C[C@H](OC(=O)[C@H](O)[C@@H](NC(=O)c4ccccc4)c4ccccc4)C(C)=C1C3(C)C)[C@]1(OC(C)=O)CO[C@@H]1C[C@@H]2O [Taxol],-6.91
18,CC(=O)Oc1ccccc1C(=O)O [Aspirin],-3.93
19,Nc1nc2[nH]cc(CCc3ccc(C(=O)N[C@@H](CCC(=O)O)C(=O)O)cc3)c2c(=O)[nH]1 [Pemetrexed],-1.85
20,CCCCC(=O)N(Cc1ccc(-c2ccccc2-c2nnn[nH]2)cc1)[C@H](C(=O)O)C(C)C [Valsartan],2.9
